# Laboratory results: ChEMBL document CHEMBL4513216, “Probing the Open Global Health Chemical Diversity Library for Multistage-Active Starting Points for Next-Generation Antimalarials” (ACS Infect Dis, 2020)
# The whole screen tested about 69,000 compounds, of which about 8,600 (12%) showed an effect of 50% or more. What follows is part of a selection rich in strong results, with near analogues and random picks from the rest.
# Tested on: Plasmodium berghei
# Test: Screen against P. berghei liver stage (PbLuc), transformed with Luciferase, at 10uM
# Format: functional, HepG2
# Details: tested at 10 uM
row,Structure (SMILES),INHIBITION
1,CN(CCCNC(=O)C1CCCN(C(N)=O)C1)S(C)(=O)=O (centres undefined),19.8%
2,O=c1c2ccccc2cnn1Cc1cncn1C1CC1,0.33%
3,O=C(c1cc(Cl)c[nH]1)N1CCCC(c2cc(C(F)(F)F)[nH]n2)C1 (centres undefined),88.2%
4,Clc1cccc(CNC2CCN(CCc3ccncc3)CC2)c1,52.9%
5,Cc1cc(O)ncc1NS(=O)(=O)c1cccc(F)c1F,69.9%
6,COc1ccc2c(c1)C1(CCN(Cc3nccs3)CC1)N(C)CC2,51.3%
7,CCc1noc(CN(C)CC(c2cccs2)N2CCOCC2)n1 (centres undefined),60.5%
8,CN1CC2(CCC(C(=O)N3CCOCC3)CC2)Oc2ccccc2C1=O (centres undefined),-3.58%
9,CCNC(=O)C(C)NC(=O)Nc1ccccc1Cl (centres undefined),62.9%
10,COc1ccc([C@@H]2CN(Cc3cccnc3N)C[C@H]2NC(C)=O)cc1,23.9%
11,N[C@H]1CCCN(C(=O)c2cnc(COc3ccccc3)nc2O)C1,-58%
12,O=C([C@H]1C[C@H]2OCC[C@H]2N(Cc2cccnc2)C1)N1CCCO1,38.1%
13,CC1=Nc2c(c(=O)[nH]n2C(C)C)C(c2ccc3c(c2)n(C)c(=O)n3C)S1 (centres undefined),-39.6%
14,O=C(NC1CC1)[C@@H]1CN(Cc2ccc3c(c2)OCO3)C[C@H]2OCC[C@H]21,13.7%
15,Cc1cc(CNc2cccc(C(=O)N(C)c3ccccc3)c2)no1,45%
16,CC(C)(C)c1nc2cc(NC(=O)Cn3ccc(=O)[nH]c3=O)ccc2o1,20%
17,CC(C)c1n[nH]c(C2CN(C(=O)CCc3cscn3)CCO2)n1 (centres undefined),-15.52%
18,CN1CCN(Cc2cnc3n2CCN(Cc2cccs2)C3)CC1,30.7%
19,O=C(c1cnccn1)N1CCCC(C2=Nc3ccccc3S(=O)(=O)N2)C1 (centres undefined),16.705%
20,O=S(=O)(N[C@H]1CC[C@H]1NC1Cc2ccccc2C1)c1cccnc1,68.3%
21,O=C(c1cnccn1)N1CCC2(CCN(Cc3ccsc3)CC2)CC1,16.4%
22,COCCCN1CCCCC12CC(=O)N(Cc1ccccn1)C2 (centres undefined),18.7%
23,COCCN1CCC2(CC1)CN(Cc1cccc(C)n1)C(=O)CO2,7.53%
24,CCCc1cc(NC(=O)c2ccc(Cl)c(N3CCNC3=O)c2)n[nH]1,-26.4%
25,CCOC(=O)CN(C)C1CCc2ccccc21 (centres undefined),34.7%
26,CNc1cc(C2CCCN(Cc3ccccc3OCC(=O)O)C2)ccn1 (centres undefined),18.3%
27,O=C(Nc1ccc(Br)cc1F)c1ccc(N2CCOCC2)nn1,52.3%

row,Structure (SMILES),INHIBITION
1,Cc1ccc(C2(O)CCN(C(=O)Cn3cc(C)c(=O)[nH]c3=O)CC2)nc1,30.9%
2,CCc1cccc(CC(=O)NC2CCN(C(=O)NC(C)(C)C)CC2)c1,12.6%
3,Cc1nc(C(=O)N2CCCC2c2cnn(C)c2)ccc1C#N (centres undefined),13.3%
4,CC(C)(C)C(=O)N1CCC(COCc2ccccc2)C1 (centres undefined),11.9%
5,CNc1ccnc(N2CC[C@@](O)(C3CCOCC3)[C@H](C)C2)n1,59.3%
6,CCc1nc(C2CCCN(C(=O)c3ccc(OC)cc3)C2)no1 (centres undefined),-31.8%
7,Cc1ccc2c(c1)c(CNC(=O)C1CC(=O)N(CCN(C)C)C1)nn2C (centres undefined),82.4%
8,O=C(C[C@@H]1COC[C@H]2CN(C(=O)c3cccnc3)C[C@@H]12)N1CCOCC1,-81.1%
9,CCC(CNC(=O)c1cccc(S(=O)(=O)NC)c1)N1CCCC1 (centres undefined),18%
10,CC(C)C(C)NC(=O)Nc1cccc(OCC#N)c1 (centres undefined),-16%
11,O=C(CCc1ccsc1)N1CCCC(N2CCNC2=O)C1 (centres undefined),-5.26%
12,CCn1cc(NC(=O)C2CCC(=O)N2Cc2ccc(C)o2)cn1 (centres undefined),16.1%
13,CC(=O)N(C)CCCc1cc(-c2ccccc2)no1,24.75%
14,CC(C)CCN1CCCC(Cn2cc(CCO)nn2)C1 (centres undefined),6.69%
15,O=C(c1cn(CC(=O)N2CCCCC2)c2ccccc12)C1CC1,13.94%
16,Cc1cn[nH]c1C1COCCN1Cc1c[nH]cn1 (centres undefined),35.6%
17,COc1ccc(C(C)N2CCC(C(=O)NC3CC3)CC2)cc1Cl (centres undefined),41.5%
18,COc1ccc(Oc2nccc3occc23)cc1CN1CCCC1,-4.23%
19,CCOc1ccc(Oc2cc(CN)ccn2)cc1,-5.69%
20,CC(C)C(NC(=O)NCc1cccnc1N(C)C)c1cccs1 (centres undefined),17.5%
21,O=C(Nc1cc(F)ccc1OCC1CCCO1)c1ccccn1 (centres undefined),-25.9%
22,COC(=O)[C@@H](Nc1nc(C2CCCC2)nc2c1cnn2C)[C@@H](C)O,10.9%
23,O=C(c1ccccc1)N1CC[C@H]2C[C@@H](c3nnc(C4CC4)o3)O[C@@H]2C1,38.5%
24,Cc1nccn1[C@@H]1CC[C@@H](NC(=O)CCCn2cncn2)[C@H]1O,25.071%
25,Cc1nsc(N2CCN(Cc3cccc(F)c3)CC2)n1,57.6%
26,CC(C)c1cc(NC(=O)CNC2CCCN(c3cccnn3)C2)on1 (centres undefined),42.9%
27,CSCCC1c2nc[nH]c2CCN1Cc1[nH]c2ccc(F)cc2c1C (centres undefined),17.9%
